From PubChem
HCV inhibitor: inhibitors of hepatitis C virus infection. AID 651820. Potency, µM (highest dose often 41.8 µM), for the others: at the highest dose activity change, negative = inhibition, most hits filed as inhibitors. Huh7.5.1 HCVcc-Cre infection, luciferase reporter, 44 h. actives 3.4% (n = 340,000); further: potency means the concentration at half of the fitted maximal effect; on the % scale 0 is the no-effect control and ±100 the full control effect
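Cells seeded at 1,000/well and cultured 4 h, then compounds added followed by HCVcc-Cre virus (~0.5 moi). After 44 h further culture, luciferase substrate was added, plates held 15 min at room temperature, and luminescence read for 15 sec.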
Pf growth 48h: P. falciparum growth inhibition at 48 hours (one generation); P. falciparum luciferase growth in erythrocytes, 48 h; Potency, µM (highest dose often 28.7 µM), without a hit: top-dose activity change, negative = inhibition, usual class: inhibitors; actives 5.9% (n = 310,000); further: potency means the concentration at half of the fitted maximal effect; on the % scale 0 is the no-effect control and ±100 the full control effect
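In quantitative HTS format, infected erythrocytes bearing luciferase-reporter parasites were treated for a single generation at 37 C. Luminescence after adding detection reagent served as the growth measure.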
Sm TGR block: S. mansoni TGR enzyme inhibition; Q962Y6; purified TGR, DTNB reduction, TNB absorbance 405 nm; Potency, µM (series often up to 114 µM), for the others: at the highest dose activity change, negative = inhibition, hits mostly inhibitors; actives 3% (n = 360,000); AID 485364; further: potency means the concentration at half of the fitted maximal effect; on the % scale 0 is the no-effect control and ±100 the full control effect; nearly all actives have a fitted effect of over 60% in size
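First, TGR (20 nM dispensed) and NADPH were mixed with compound. Second, a 15 min room-temperature incubation followed. Third, further NADPH and then DTNB were added to start the reaction. Finally, TNB absorbance was monitored kinetically.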
HCMV inh: human cytomegalovirus inhibition | HFF cells, HCMV-luciferase reporter, 72 h; hits give low values | activity change, negative = inhibition, % at 57.5 µM | actives 4.5% (n = 410,000) | AID 1259415; in the data active means activity change below about -60%; inconclusive means no clear call, values can overlap the other calls; inactive means above about -39%; further: on the % scale 0 is the no-effect control and ±100 the full control effect
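Compounds were evaluated in HFFs infected with an HCMV luciferase reporter virus (MOI 1 PFU/cell). Luciferase in lysates collected 72 h post infection served as the replication measure.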
Pf growth 96h: P. falciparum growth inhibition at 96 hours | actives 6.9% (n = 320,000) | Potency, µM (doses to about 28.7 µM), for inactives: at the highest dose activity change, negative = inhibition, usual class: inhibitors | P. falciparum luciferase reporter growth, 96 h; further: potency means the concentration at half of the fitted maximal effect; on the % scale 0 is the no-effect control and ±100 the full control effect
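Two-generation exposure (96 h) targets delayed-death phenotype. Reporter parasites carrying integrated firefly luciferase, in red cells at 2% hematocrit and 0.05% parasitemia final, kept at 37 C, 5% CO2; luminescence loss indicates inhibition.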
SARS PLpro yeast-1: blocks SARS-CoV papain-like protease in a yeast assay | S. cerevisiae expressing SARS-CoV PLpro, growth rescue | Potency, µM (highest dose often 32.9 µM), inactives show top-dose activity, positive = growth rescue, hits mostly activators | actives 0.19% (n = 330,000); calls by dose curve; further: potency means the concentration at half of the fitted maximal effect; 0% is about no effect; nearly all actives have a fitted effect of over 55% in size
SARS PLpro yeast-2: Inhibits SARS-CoV PLP in yeast, hit validation; shares compounds with SARS PLpro yeast-1; yeast expressing SARS-CoV PLpro, growth phenotype rescue; calls only; actives 19% (n = 1,000); AID 652038; call rule not given here
* marks the source's active call; other numbers are inactive results; i = inactive; u = inconclusive; x = no result shown; + = active, no number; [ ] = dose if it differs, or a comment. Sampled rows, rich in hits. Any-hit rate of the full collection: about 15%. Unless noted, the call rests on the fitted dose curve; in most records, active means well fitted curve in the direction sought with a large enough effect; inconclusive means small, poorly fitted or top-dose-only effect, or another doubt; inactive means no such curve, though single readings can be large; an effect the other way counts as inactive or inconclusive.

SMILES	HCV inhibitor	Pf growth 48h	Sm TGR block	HCMV inh	Pf growth 96h	SARS PLpro yeast-1	SARS PLpro yeast-2
O=C(Nc1nccs1)c1cn(-c2ccccc2)nc1-c1ccccc1	-25%	x	10%	u	x	u	x
CC1CCN(c2nn3c(=O)c(C(=O)NCCc4ccc(Cl)cc4)cnc3s2)CC1	x	x	4%	18	x	x	x
CCCNC(=S)NCc1ccc(Cl)cc1	14%	17%	-9%	25	46%	u	i
O=C(NC(Cc1ccccc1)C(=O)O)/C(=C\c1ccccc1)NC(=O)c1ccc(Br)o1 (configuration not stated)	2%	22%	0%	-28	16%	1%	x
CCOc1ccc(CNC(=S)NCc2ccc(OCC)cc2)cc1	u	19%	-1%	u	7%	13µM*	+
CCN(CC)S(=O)(=O)c1ccc(N/N=C/c2ccc(O)cc2O)nc1	u	2.3µM*	21%	-101*	3.7µM*	5µM*	i
COc1cc(CNCc2ccccn2)ccc1OCc1ccc(Cl)cc1	-4%	u	8%	-38	-27%	u	i
CCn1cc(C(=O)O)c(=O)c2cc(F)c(N3CCN(S(=O)(=O)c4ccc(NC(=O)OC)cc4)CC3)cc21	15%	4.7µM*	1%	-63*	u	u	i
Cc1ccc(N(C(=O)c2ccc3c(c2)OCO3)C2C=CS(=O)(=O)C2)cc1C (configuration not stated)	6%	-5%	-24%	u	-6%	x	i
COCCNC(=S)NC(=O)CC12CC3CC(CC(C3)C1)C2	-27%	u	-11%	10	12%	u	+
CCCN(CC(=O)Nc1ccccc1C)C(=O)c1ccc(C2SCCS2)cc1	-11%	-1%	-21%	-8	15%	-9%	x
Cc1ccc(CN2CCC(C(=O)c3ccc(F)cc3)CC2)cc1	x	x	x	16	x	x	x
OCC[C@@H]1C[C@H](O)[C@@H](O)[C@@]2(OCCc3cc(Cl)ccc32)O1	x	x	x	13	x	x	x
CC/C(CC(c1ccccc1)c1c(O)c2ccccc2oc1=O)=N\NC(N)=S (configuration not stated)	-3%	-16%	4%	-6	u	13µM*	i
O=C1CCCC2=C1C1O[C@](CCCCN3C(=O)c4ccccc4C3=O)(Cc3ccccc31)O2	x	u	-8%[22.9 µM]	x	u	3%[6.58 µM]	x
Cc1ccc(C(=O)N[C@H](C(=O)NC2CCCCC2)C(C)C)cc1	14%	x	x	5	x	2%	x
Cc1ccc(NC(=O)/C=C/c2ccc3c(c2)OCO3)nc1	-6%	109%	-15%	-6	u	u	i
O=C1c2ccccc2NC(c2ccc(-c3cccc([N+](=O)[O-])c3)o2)N1O (configuration not stated)	-21%	u	u	-79*	u	10µM*	+
CC(/C=C/c1ccccc1)=N\NC(N)=S	16µM*	10µM*	8%	-5	u	13µM*	+
Cc1ccc(N2CCN(C(=O)CCc3c(C)nc4ncnn4c3C)CC2)c(C)c1	x	x	9%	-14	x	x	x
COc1ccccc1-c1noc2ncnc(Nc3ccc4c(c3)OCO4)c12	24%	-8%	-25%	u	u	10%	x
CC(NC(=O)c1ccc(N(C)C)cc1)C1CC2CCC1C2 (configuration not stated)	18%	3%	2%	6	x	22µM*	i
COc1ccc(-c2c/c(=N\c3nc(-c4ccccc4)c(C)s3)c3ccccc3o2)cc1O	u	u	-9%	-96*	x	u	+
Cn1nc(C(F)(F)F)c(CO)c1Sc1ccc(F)cc1	-6%	5%	2%	-22	48%	0%	x
COC(=O)C1CCN(C(=O)c2cc(OC)c(OC)c(OC)c2)CC1	-9%	-1%	1%	22	31%	3%	x
SMILES	HCV inhibitor	Pf growth 48h	Sm TGR block	HCMV inh	Pf growth 96h	SARS PLpro yeast-1	SARS PLpro yeast-2
O=C(Nc1cc(-c2ccccc2)nn1C1CCCCC1)c1ccc(Cl)cc1	2.5µM*	x	x	-31	x	u	i
O=C(COC(=O)c1ccc2ncsc2c1)Nc1ncc(Cl)cc1Cl	7%	107%	-11%	-1	177%	22µM*	i
Cc1ccc(NC(=O)CN(C)S(=O)(=O)c2cccs2)cc1C	10%	38%	1%	41	x	u	i
O=C(/C=C/c1ccco1)Oc1cc(Br)cc(/C=N/NC(=O)c2ccccc2O)c1	u	1.9µM*	-6%	-101*	30%	x	i
C/C(=N\NC(=S)NC1CCCCC1)c1ccc(C#N)cc1	8%	-6%	1%	-23	0%	16µM*	+
C/C(=N\NC(=O)c1ccco1)c1ccc(NC(=O)C(F)(F)F)cc1	12%	48%	-2%	66	30%	-12%	x
Cc1ccc(-n2nc3c(N4CCC(C(=O)NCc5ccc(C)o5)CC4)nnc(C)c3c2C)cc1	u	u	-20%	-67*	10µM*	u	i
Cc1cc([N+](=O)[O-])nn1Cc1ccc(C(=O)N/N=C/c2ccc(O)cc2O)cc1	u	u	-4%	u	-89%	3.2µM*	u
N#C/C(=C\C=C\c1ccccc1[N+](=O)[O-])C(=O)NC1CCCCC1	u	u	-1%	x	u	u	i
Cc1ccc(-n2ncc(C(=O)NCCc3c[nH]c4ccccc34)c2C2CCN(C(=O)OC(C)(C)C)CC2)cc1C	x	x	-17%	-29	x	x	x
CCN(CC)c1ccc(N2C(=NC(=O)C3CC3)SC3CS(=O)(=O)CC32)cc1 (configuration not stated)	11%	26%	3%	-13	8%	2%	x
CC(=O)c1ccc(N(C)C)cc1	-13%	x	5%	56	-18%	2.8µM*	i
COc1ccc(OC(=O)c2ccncc2)cc1	13%	-8%	7%	20	35%	u	i
CCCCCCCCCCCC(=O)NC(C(=O)OCC)C(O)c1cccc([N+](=O)[O-])c1 (configuration not stated)	-1%	u	-46%	16	u	1%	x
O=C(N/N=C/c1ccccc1)c1ccc2c(c1)OCO2	-7%	254%	9%	u	u	-2%	x
COc1ccc(C)cc1NS(=O)(=O)c1cc2c3c(c1)CC(=O)N3CCC2	x	x	13%	7	x	x	x
CCc1nc(Cl)c(C#N)c2c1CCCC2	u	15%	-3%	-88*	u	4µM*	i
Cc1cccc(C)c1NC(=O)Cn1c(=O)cc(C)c2c(C)nn(-c3cccc(Cl)c3C)c21	x	x	-2%	5	x	x	x
